The panel holds about 83,000 compounds, 20% with a hit somewhere; the sample as a whole holds those more often.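 Step 1: grow cells in 96-well plates. Step 2: add test compound at a single concentration. Step 3: incubate 48 h. Step 4: record percent growth.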 A number with no mark means an inactive call. The source made the active and inactive calls. The calls were made as follows: active = growth percent below 10; inactive = the rest.
Experiments:
Assay in all cases: NCI-60 one-dose screen, 48 h (100 = growth as untreated, 0 = no growth, -100 = all killed)
Conditions in all cases: 10 µM unless noted
SR leukemia = tested on: SR leukemia
RPMI-8226 leukemia = tested on: RPMI-8226 leukemia
OVCAR-8 ovarian = tested on: OVCAR-8 ovarian
OVCAR-5 ovarian = tested on: OVCAR-5 ovarian
OVCAR-4 ovarian = tested on: OVCAR-4 ovarian
SK-OV-3 ovarian = tested on: SK-OV-3 ovarian
IGROV1 ovarian = tested on: IGROV1 ovarian
OVCAR-3 ovarian = tested on: OVCAR-3 ovarian
HS 578T breast = tested on: HS 578T breast
NCI/ADR-RES ovarian = tested on: NCI/ADR-RES ovarian
T-47D breast = tested on: T-47D breast
BT-549 breast = tested on: BT-549 breast
MDA-MB-435 melanoma = tested on: MDA-MB-435 melanoma
SW-620 colon = tested on: SW-620 colon
MCF7 breast = tested on: MCF7 breast
HCT-116 colon = tested on: HCT-116 colon
HCC-2998 colon = tested on: HCC-2998 colon
KM12 colon = tested on: KM12 colon

| Compound | growth (SR leukemia) | growth (RPMI-8226 leukemia) | growth (OVCAR-8 ovarian) | growth (OVCAR-5 ovarian) | growth (OVCAR-4 ovarian) | growth (SK-OV-3 ovarian) | growth (IGROV1 ovarian) | growth (OVCAR-3 ovarian) | growth (HS 578T breast) | growth (NCI/ADR-RES ovarian) | growth (T-47D breast) | growth (BT-549 breast) | growth (MDA-MB-435 melanoma) | growth (SW-620 colon) | growth (MCF7 breast) | growth (HCT-116 colon) | growth (HCC-2998 colon) | growth (KM12 colon) |
| --- | --- | --- | --- | --- | --- | --- | --- | --- | --- | --- | --- | --- | --- | --- | --- | --- | --- | --- |
| Cc1cccc2c3c(sc12)C(c1ccc(Cl)cc1)c1c(nc(CC(=O)Nc2ccccc2)[nH]c1=O)O3 (stereo not drawn) | 58.1% | 73.9% | 85.6% | 81.6% | 90.3% | 73.3% | 21% | 30.5% | 60.1% | 26.7% | 47.9% | 77.1% | 9.37% (active) | 40.9% | 38.1% | 37.7% | 85.7% | 37.7% |
| O=C(NNc1nc2cc(F)ccc2n2c(CN3CC4CNCC4C3)ccc12)c1cnccn1 (stereo not drawn) | 12.9% | 46.7% | 14.3% | 43.1% | 23.8% | 23.4% | 24.2% | 36.9% | 72.5% | 84.8% | 37.8% | 35.3% | 26.1% | 23% | 12.2% | 16.4% | 32.1% | 16.8% |
| Cc1nc2ncc(-c3ccc4ncnc(NCc5ccccc5)c4c3)cc2[nH]1 | 78.3% | 75.5% | 76.9% | 42.6% | 48% | 52.5% | 16.8% | 39.2% | 29.2% | 104% | 1.3% (active) | 57.3% | 82.1% | 82.3% | 27.1% | 77.8% | 79.2% | 77.8% |
| CC(C)(C)n1cc(-c2ccnc(NCCCNS(=O)(=O)c3cccc(F)c3)n2)c(-c2ccc(Cl)c(O)c2)n1 | 94.1% | 76% | 118% | 109% | 101% | 105% | 103% | 109% | 101% | 101% | 75.1% | 95.6% | 101% | 116% | 97.9% | 88.6% | 114% | 92.9% |
| NS(=O)(=O)c1ccc(Nc2nc(SCc3ccccc3)nc3ccccc23)cc1 | 33.6% | 32.8% | 60.6% | 83.3% | 58% | 91.3% | 90.9% | 84.7% | 62.2% | 102% | 24.8% | 66.7% | 76.8% | 61% | 54.3% | 53.2% | 83% | 27.8% |
| CCCn1cnc2c(c1=N)C(c1ccc(OC)cc1)c1sc3c(CC)cccc3c1O2 (stereo not drawn) | 8.89% (active) | -8.82% (active) | 26.9% | 41.1% | 71.8% | 42.3% | 31.9% | 6% (active) | 18.3% | 7.77% (active) | 27.9% | 33.3% | -44.5% (active) | 28.4% | 18.4% | 9.7% (active) | 19.2% | 16.8% |
| CCN(CC)c1ccc(NC2=C(Cl)C(=O)c3nc(C)ccc3C2=O)cc1 | 7.24% (active) | 2.6% (active) | -12.2% (active) | 108% | -97% (active) | 112% | -52.2% (active) | -29.6% (active) | 65.4% | 51.2% | -36% (active) | 132% | -76% (active) | -29.3% (active) | -38.5% (active) | -63.8% (active) | 9.75% (active) | 101% |
| CC/C(=C/c1cc(OC)ccc1O)c1ccc2cc(OC)ccc2[o+]1 | 18.3% | 79.4% | 87.1% | 82.8% | 89.8% | 60.2% | 55.1% | 20.7% | 63.4% | 33.5% | 52.9% | 51.5% | -28.3% (active) | 33.2% | 16.6% | 26.8% | 81.8% | 46.1% |
| COc1cc(OC)c(/C=C/S(=O)(=O)Cc2ccc(OC)c(NCC(=O)NO)c2)c(OC)c1 | 12.2% | 20.2% | 8.29% (active) | 33.6% | 45.3% | 37.3% | 9.44% (active) | 2.98% (active) | 17% | 7.63% (active) | 74.3% | 11.6% | -8.04% (active) | 28.3% | 11% | 3.2% (active) | 14.2% | 4.53% (active) |
| NC(N)=Nc1ccc(Oc2cccc(Nc3cccc(C(F)(F)F)c3)c2)cn1 | -46.9% (active) | -41.5% (active) | 45.4% | 50.4% | 24.7% | 67.8% | 13.8% | -66.6% (active) | 52.8% | 46.6% | 37.3% | 61.2% | -20.6% (active) | -79.1% (active) | -69.1% (active) | -76.8% (active) | -91.9% (active) | -82.8% (active) |
| CC1(C)CC[C@]2(C(=O)N3CCOCC3)CC[C@]3(C)C(=CC[C@@H]4[C@@]5(C)C/C(=C/c6ccccn6)C(=O)C(C)(C)[C@@H]5CC[C@]43C)[C@@H]2C1 | 22.5% | 15.9% | 77.9% | 88.4% | 36.1% | 108% | 65.3% | 70.2% | 81.6% | 81.4% | 53.4% | 70% | 68.6% | 69.6% | 44% | 34.9% | 81.4% | 72.4% |
| CN1CCN(c2ccc(/C=N/n3cnc4oc(-c5ccccc5)cc4c3=N)cc2)CC1 | 36.6% | 87.9% | 96.1% | 76.2% | 83.1% | 71.3% | 36.7% | 90.2% | 63.8% | 81.3% | 84.1% | 89.7% | 94.7% | 94% | 81.1% | 73.9% | 101% | 63.7% |
| CCN(CC)c1ccc2c(c1)Oc1nc(N)c(C#N)c(N)c1C2Sc1ccc(F)cc1 (stereo not drawn) | -9.13% (active) | -25.7% (active) | -31.1% (active) | -92.5% (active) | -29.3% (active) | -7.03% (active) | -77.9% (active) | -69.4% (active) | -4.5% (active) | -9.25% (active) | -35% (active) | 56.1% | -17.5% (active) | -80.2% (active) | -85.5% (active) | -81.4% (active) | -90.9% (active) | -74.1% (active) |
| CNc1ncc2cc(-c3ccc(-c4ncccc4F)cc3Cl)c(=O)n(CC3OCC(N)CO3)c2n1 (stereo not drawn) | 32.2% | 96.1% | 65.6% | 44.1% | 117% | 75.8% | -2.32% (active) | 90.7% | 34.6% | 79.4% | 72.5% | 82.1% | 105% | 99.1% | 101% | 80.2% | 100% | 95.7% |
| O=C(NCc1ncc[nH]1)c1ccc(-c2nc3ccc4[nH]ncc4c3c3c2CCCC3)cc1 | -52.6% (active) | 45% | 16.1% | 62.1% | 14.5% | -16.8% (active) | 3.6% (active) | 3.38% (active) | -12.8% (active) | 90.2% | -3.92% (active) | 0.679% (active) | 14.6% | 5.4% (active) | 1.62% (active) | -4.57% (active) | 12.8% | 4.99% (active) |
| COc1c(N2CC3CCCNC3C2)c(F)cc2c(=O)c(C(=O)N/N=C/c3ccc(F)cc3)cn(C3CC3)c12 (stereo not drawn) | -24.6% (active) | 60.2% | 91.7% | 95.6% | 90.5% | 110% | 97.9% | 92.9% | 94.4% | 89.4% | 96.1% | 84.8% | 91% | 99.5% | 75.9% | 67.9% | 97.3% | 104% |
